Reference: PubChem BioAssay
The source made the active and inactive calls.

Legend:
[1] = binders of probe aFSTL3 on microarray, primary screen, stem cell growth factor project, biochemical, small-molecule microarray, fluorescence 635/667 (AID 1064); details: higher = more signal;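 also: measures binding of the biotinylated anti-FSTL3 antibody to printed compounds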
[2] = binders from COS7 lysate, DM2A8 probe, primary screen, torsin A project, cell lysate, small-molecule microarray, fluorescence 635/667 (AID 1065); details: higher = more signal, COS7 lysate expressing mutant human TOR1A
[3] = binders of probe aFGF2 on microarray, primary screen, stem cell growth factor project, biochemical, small-molecule microarray, fluorescence 635/667 (AID 1067); details: higher = more signal;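 also: measures binding of biotinylated aFGF2 protein to printed compounds on slides; z-score merges feature fluorescence and signal-to-noise across triplicate slides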
[4] = binders of probe aFGF10 on microarray, primary screen, stem cell growth factor project, biochemical, small-molecule microarray, fluorescence 635/667 (AID 1071); details: higher = more signal;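 also: score merges 667 nm spot intensity and signal to noise from triplicate slides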
[5] = biological target: Neurogenic locus notch homolog protein 2 (Homo sapiens) (UniProt Q04721); experiment: Notch2 binders on small-molecule microarrays, primary screen, biochemical, small-molecule microarray, 635 nm fluorescence, stem cell growth factors (AID 1073); details: Notch2 binding, higher = more signal
[6] = biological target: Pro-neuregulin-1, membrane-bound isoform (Homo sapiens) (UniProt Q02297); experiment: NRG1 binders on small-molecule microarrays, primary screen, psychiatric disease protein project, biochemical, small-molecule microarray, fluorescence 635/667 (AID 1075); details: NRG1 binding, 635 nm fluorescence, higher = more signal;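 also: score combines 667 nm spot fluorescence with signal to noise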
[7] = system: Neuregulin-1 EGF-like domain; experiment: binders of neuregulin-1 EGF-like domain, primary screen, biochemical, small-molecule microarray, 635 nm fluorescence (AID 1081); details: small-molecule microarray binding, higher = more signal;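 also: binding of the protein to compounds printed on small-molecule microarray slides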
[8] = FRG1 promoter luciferase signal modulators, primary screen, FRG1 inhibition for FSHD, cell-based, C2C12 myotubes, firefly/Renilla luciferase, luminescence (AID 1084); details: higher = more signal, called active from +8 up or from −8 down
[9] = binders of probe aFST on microarray, primary screen, stem cell growth factor project, biochemical, small-molecule microarray, fluorescence 635/667 (AID 1086); details: higher = more signal;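 also: score merges 667 nm fluorescence with signal-to-noise of each printed compound spot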
[10] = binders of probe aHhip on microarray, primary screen, stem cell growth factor project, biochemical, small-molecule microarray, fluorescence 635/667 (AID 1087); details: higher = more signal;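 also: score merges spot fluorescence at 667nm with spot signal to noise ratio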
[11] = system: PRMT1 (protein arginine N-methyltransferase 1); experiment: PRMT1 binders on small-molecule microarrays, primary screen, biochemical, small-molecule microarray, 635 nm fluorescence (AID 1088); details: small-molecule microarray binding, higher = more signal;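 also: binding of Prmt1 protein to compounds spotted on small-molecule microarray slides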
[12] = yeast growth modulation, basal conditions, primary screen, YJM789 clinical isolate, OD600, 24 h (AID 1089);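 also: growth of clinical yeast isolate S. cerevisiae YJM 789 seeded 1000 cells per well; test concentration not given here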; details: S. cerevisiae YJM789 growth, higher = more signal, called active from +8 up or from −8 down
[13] = fission yeast growth modulation, primary screen, strain 972, OD600, 24 h, no modulator (AID 1090);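 also: basal condition with compound alone and no growth modifier present; test concentration not given here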; details: S. pombe 972 growth, higher = more signal, called active from +8 up or from −8 down
[14] = S. cerevisiae growth modulation with rapamycin, primary screen, strain BY4716, OD600, 96 h (AID 1091); details: higher = more signal, called active from +8 up or from −8 down; also: test concentration not given here
[15] = biological target: Torsin-1A-interacting protein 2 (Homo sapiens) (UniProt Q8NFQ8); experiment: LULL1 binders on small-molecule microarray, primary screen, cell lysate, human LULL1 lysate, 635/667 nm fluorescence (AID 1092); details: hLULL1 lysate binding, 635 nm fluorescence, higher = more signal;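 also: probe is lysate of COS7 cells overexpressing human LULL1; score merges per-feature 667 nm fluorescence with signal-to-noise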
[16] = E. coli growth modulation, two-sided OD650, primary screen, E. coli filamentation project, strain DRC41, 24 h (AID 1093); details: OD650, 24 h, higher = more signal, called active from +8 up or from −8 down;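 also: MC1000 strain lacking acrAB efflux and sulA so SOS filamentation is blocked; test concentration not given here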
[17] = small-molecule microarray binders of probe aLefty2, primary screen, biochemical, biotinylated probe, 635/667 nm fluorescence (AID 1094); details: higher = more signal;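 also: score merges spot fluorescence near 667 nm with spot signal-to-noise ratio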
[18] = system: Noggin (protein binding on small-molecule microarray); experiment: Noggin binders on small-molecule microarray, primary screen, biochemical, 635/667 nm fluorescence (AID 1095); details: 635 nm fluorescence, higher = more signal;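 also: score merges 667 nm feature fluorescence with signal to noise over triplicate slides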
[19] = biological target: Neurogenic locus notch homolog protein 3 (Homo sapiens) (UniProt Q9UM47); experiment: NOTCH3 binders on small-molecule microarray, primary screen, biochemical, 635/667 nm fluorescence (AID 1096); details: NOTCH3 binding, 635 nm fluorescence, higher = more signal
[20] = small-molecule microarray binders of probe aEGFR, primary screen, biochemical, biotinylated probe, 635/667 nm fluorescence (AID 1097); details: higher = more signal;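 also: probe is a biotinylated anti-EGFR antibody binding compounds printed on slides; score combines fluorescence near 667 nm and signal to noise of each spot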

Sequence of Neurogenic locus notch homolog protein 2 (Homo sapiens) (Q04721 whole entry, looked up, canonical isoform): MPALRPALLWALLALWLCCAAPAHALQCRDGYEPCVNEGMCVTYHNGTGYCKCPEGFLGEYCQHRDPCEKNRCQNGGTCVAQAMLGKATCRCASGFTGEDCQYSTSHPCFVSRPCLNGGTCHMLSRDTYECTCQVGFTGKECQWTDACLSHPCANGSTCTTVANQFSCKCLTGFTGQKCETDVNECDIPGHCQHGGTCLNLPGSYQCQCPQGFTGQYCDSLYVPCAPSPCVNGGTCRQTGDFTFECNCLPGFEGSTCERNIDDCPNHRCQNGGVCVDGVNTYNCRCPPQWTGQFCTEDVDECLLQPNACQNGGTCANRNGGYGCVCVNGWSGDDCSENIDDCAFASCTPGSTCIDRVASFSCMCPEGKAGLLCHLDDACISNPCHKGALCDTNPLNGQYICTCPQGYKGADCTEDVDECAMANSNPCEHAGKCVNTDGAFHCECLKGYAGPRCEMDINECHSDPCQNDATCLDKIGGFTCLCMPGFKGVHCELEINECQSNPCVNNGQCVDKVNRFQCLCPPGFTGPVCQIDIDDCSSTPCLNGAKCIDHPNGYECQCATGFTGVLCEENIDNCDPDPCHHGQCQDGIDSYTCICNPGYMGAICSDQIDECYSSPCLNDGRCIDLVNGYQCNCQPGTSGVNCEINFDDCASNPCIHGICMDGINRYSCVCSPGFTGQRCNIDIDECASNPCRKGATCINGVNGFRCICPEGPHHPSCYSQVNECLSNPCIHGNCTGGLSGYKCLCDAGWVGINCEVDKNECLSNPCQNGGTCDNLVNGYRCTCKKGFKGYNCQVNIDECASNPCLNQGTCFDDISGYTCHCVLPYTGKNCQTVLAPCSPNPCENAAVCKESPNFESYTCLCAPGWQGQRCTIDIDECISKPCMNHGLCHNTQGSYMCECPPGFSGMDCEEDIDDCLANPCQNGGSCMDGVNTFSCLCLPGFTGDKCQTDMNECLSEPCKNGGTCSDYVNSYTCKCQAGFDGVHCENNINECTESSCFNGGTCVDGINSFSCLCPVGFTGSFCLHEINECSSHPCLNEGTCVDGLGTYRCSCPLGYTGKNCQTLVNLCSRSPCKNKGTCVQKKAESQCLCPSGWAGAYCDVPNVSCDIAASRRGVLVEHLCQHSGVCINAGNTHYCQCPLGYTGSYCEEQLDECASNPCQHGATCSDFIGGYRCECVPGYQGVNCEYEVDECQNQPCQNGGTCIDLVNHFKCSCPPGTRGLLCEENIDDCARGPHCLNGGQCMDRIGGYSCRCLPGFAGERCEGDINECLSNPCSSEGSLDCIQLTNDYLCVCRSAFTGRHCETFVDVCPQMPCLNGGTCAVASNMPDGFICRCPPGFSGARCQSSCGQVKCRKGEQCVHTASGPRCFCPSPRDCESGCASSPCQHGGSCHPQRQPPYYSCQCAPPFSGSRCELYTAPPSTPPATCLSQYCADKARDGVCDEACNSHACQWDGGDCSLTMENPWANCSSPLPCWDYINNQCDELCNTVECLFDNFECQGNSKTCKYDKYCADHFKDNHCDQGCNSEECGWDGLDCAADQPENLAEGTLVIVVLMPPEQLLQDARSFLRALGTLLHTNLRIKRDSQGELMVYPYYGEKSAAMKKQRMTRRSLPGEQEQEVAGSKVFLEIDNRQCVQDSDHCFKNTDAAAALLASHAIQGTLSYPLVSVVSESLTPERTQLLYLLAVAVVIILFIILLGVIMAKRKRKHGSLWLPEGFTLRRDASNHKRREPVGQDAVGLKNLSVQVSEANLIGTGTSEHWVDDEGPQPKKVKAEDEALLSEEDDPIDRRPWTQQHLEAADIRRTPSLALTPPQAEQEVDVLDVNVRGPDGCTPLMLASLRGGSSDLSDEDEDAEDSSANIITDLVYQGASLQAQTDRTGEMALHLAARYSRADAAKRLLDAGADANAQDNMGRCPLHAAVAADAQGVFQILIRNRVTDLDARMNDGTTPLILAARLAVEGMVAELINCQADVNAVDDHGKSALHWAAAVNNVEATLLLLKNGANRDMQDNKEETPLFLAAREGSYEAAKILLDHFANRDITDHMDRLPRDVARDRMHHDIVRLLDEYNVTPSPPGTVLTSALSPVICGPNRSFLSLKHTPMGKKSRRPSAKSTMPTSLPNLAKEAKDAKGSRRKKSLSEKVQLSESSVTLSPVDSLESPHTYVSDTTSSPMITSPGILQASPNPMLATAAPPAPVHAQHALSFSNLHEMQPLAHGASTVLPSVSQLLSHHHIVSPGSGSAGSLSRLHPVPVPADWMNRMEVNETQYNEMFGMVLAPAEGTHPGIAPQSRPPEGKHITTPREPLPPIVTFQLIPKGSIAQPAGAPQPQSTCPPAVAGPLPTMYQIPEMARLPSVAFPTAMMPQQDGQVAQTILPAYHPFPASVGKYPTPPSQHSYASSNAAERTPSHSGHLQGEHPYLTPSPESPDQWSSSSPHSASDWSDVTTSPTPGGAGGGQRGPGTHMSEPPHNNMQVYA
Sequence of Torsin-1A-interacting protein 2 (Homo sapiens) (Q8NFQ8 whole entry, looked up): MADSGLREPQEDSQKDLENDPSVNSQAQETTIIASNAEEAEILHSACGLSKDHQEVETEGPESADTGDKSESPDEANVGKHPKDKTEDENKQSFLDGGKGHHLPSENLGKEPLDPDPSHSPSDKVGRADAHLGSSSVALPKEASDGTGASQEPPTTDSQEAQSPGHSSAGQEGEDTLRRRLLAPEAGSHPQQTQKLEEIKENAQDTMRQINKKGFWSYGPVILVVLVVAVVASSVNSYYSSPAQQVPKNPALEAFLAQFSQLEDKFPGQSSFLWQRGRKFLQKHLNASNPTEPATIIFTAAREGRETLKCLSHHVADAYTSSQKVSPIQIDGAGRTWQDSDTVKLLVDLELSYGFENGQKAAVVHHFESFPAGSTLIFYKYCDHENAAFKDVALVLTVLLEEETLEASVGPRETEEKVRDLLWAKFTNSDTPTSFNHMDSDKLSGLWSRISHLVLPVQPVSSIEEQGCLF
Sequence of Pro-neuregulin-1, membrane-bound isoform (Homo sapiens) (Q02297 whole entry, looked up, the tested form may be a part, canonical isoform): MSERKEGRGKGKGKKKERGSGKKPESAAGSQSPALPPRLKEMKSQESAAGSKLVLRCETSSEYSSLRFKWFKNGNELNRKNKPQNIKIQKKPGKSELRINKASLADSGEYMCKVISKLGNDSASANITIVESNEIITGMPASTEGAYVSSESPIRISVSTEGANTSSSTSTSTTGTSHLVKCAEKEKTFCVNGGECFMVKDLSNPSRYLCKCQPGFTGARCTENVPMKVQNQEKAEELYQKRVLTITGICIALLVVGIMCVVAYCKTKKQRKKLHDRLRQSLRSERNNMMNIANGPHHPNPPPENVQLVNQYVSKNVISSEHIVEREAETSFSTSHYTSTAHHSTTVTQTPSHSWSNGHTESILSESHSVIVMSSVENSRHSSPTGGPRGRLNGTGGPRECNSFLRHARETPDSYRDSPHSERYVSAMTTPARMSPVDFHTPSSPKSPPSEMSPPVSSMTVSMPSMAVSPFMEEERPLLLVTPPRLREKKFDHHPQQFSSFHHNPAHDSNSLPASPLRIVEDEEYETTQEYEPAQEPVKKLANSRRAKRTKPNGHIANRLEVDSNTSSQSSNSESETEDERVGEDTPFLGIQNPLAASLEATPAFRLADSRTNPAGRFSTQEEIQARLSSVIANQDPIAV

| SMILES | composite z-score [1] | composite z-score [2] | composite z-score [3] | composite z-score [4] | composite z-score [5] | composite z-score [6] | composite z-score [7] | z-score [8] | composite z-score [9] | composite z-score [10] | composite z-score [11] | z-score [12] | z-score [13] | z-score [14] | composite z-score [15] | z-score [16] | composite z-score [17] | composite z-score [18] | composite z-score [19] | composite z-score [20] |
| --- | --- | --- | --- | --- | --- | --- | --- | --- | --- | --- | --- | --- | --- | --- | --- | --- | --- | --- | --- | --- |
| CO[C@H]1O[C@H](CO)[C@@H](OC(=O)Nc2ccccc2-c2ccccc2)[C@H](OC(=O)Nc2ccccc2-c2ccccc2)[C@H]1OC(=O)Nc1ccccc1-c1ccccc1 | -0.0136 | 1.68 | 0.17 | 1.17 | 1.4 | 0.885 | 1.42 | 0.849 (inactive) | 0.374 | 0.245 | 1.54 | 3.06 (inactive) | 2.48 (inactive) | 10.6 (active) | 3.23 | 0.956 (inactive) | 0.115 | 0.65 | 1.08 | 0.0553 |
| COc1ccc(C(=O)Nc2cccc(CN3C(=O)[C@@]4(O[C@@H](CCn5cc([C@H](O)c6ccccc6)nn5)[C@H]([Si](C)(C)c5ccc(OC)cc5)[C@H]4C)c4ccccc43)c2)cc1 | 0.395 | -0.559 | -0.123 | 0.335 | 0.336 | 0.838 | 1.14 | -1.47 (inactive) | 0.179 | 0.0373 | 0.677 | -0.384 (inactive) | -1.17 (inactive) | 0.0585 (inactive) | 1.11 | -0.594 (inactive) | 0.0123 | 1.58 | 0.806 | -0.0947 |
| CC(C)(C)OC(=O)CC[C@@]1(C(=O)NCC(O)CO)N=C(c2ccc(OCCCO)cc2)O[C@@H]1c1ccccc1 (stereo not given in full) | 0.222 | 1.68 | -0.11 | 0.0407 | 0.739 | 1.8 | 1.35 | 1.74 (inactive) | 0.74 | 0.12 | 1.46 | 0.531 (inactive) | 0.18 (inactive) | 0.375 (inactive) | 3.77 | -0.103 (inactive) | 0.0689 | -0.364 | 0.356 | -0.071 |
| CCCC[C@@H]1C[C@H]1[C@@H](NC(=O)c1ccccc1)c1ccccc1 | 0.343 | -0.0895 | 0.15 | 0.14 | 0.18 | -0.392 | -0.303 | -0.0327 (inactive) | 1.14 | 2.02 | -0.352 | 0.588 (inactive) | 1.02 (inactive) | 1.54 (inactive) | 0.981 | -0.404 (inactive) | 0.302 | 0.226 | 0.571 | 0.104 |
| O[C@@H](Cc1ccccc1)[C@@H](/C=C/c1ccccc1)NCc1ccccc1Br | 0.686 | -1.36 | -0.176 | -1.09 | -1.31 | -0.803 | -0.639 | -0.926 (inactive) | -0.579 | -0.475 | -0.995 | 0.0419 (inactive) | -11.4 (active) | -1.54 (inactive) | -0.557 | 0.908 (inactive) | 0.0372 | -1.34 | -0.707 | -0.348 |
